EphB4 ephrin blk: EphB4-ephrin-B2 interaction antagonists, primary screen, biochemical, TNYL-RAW peptide probe, fluorescence polarization | EphB4 LBD / TNYL-RAW-Alexa532 peptide | inhibition, % at 7 µM | 0.15% of 97,000 active | AID 720, 2007;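 active means inhibition above the screen-wide mean inhibition plus 3 SD, cut at about 15% in these data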
Target sequence (P54760 whole entry, looked up, the tested form may be a part): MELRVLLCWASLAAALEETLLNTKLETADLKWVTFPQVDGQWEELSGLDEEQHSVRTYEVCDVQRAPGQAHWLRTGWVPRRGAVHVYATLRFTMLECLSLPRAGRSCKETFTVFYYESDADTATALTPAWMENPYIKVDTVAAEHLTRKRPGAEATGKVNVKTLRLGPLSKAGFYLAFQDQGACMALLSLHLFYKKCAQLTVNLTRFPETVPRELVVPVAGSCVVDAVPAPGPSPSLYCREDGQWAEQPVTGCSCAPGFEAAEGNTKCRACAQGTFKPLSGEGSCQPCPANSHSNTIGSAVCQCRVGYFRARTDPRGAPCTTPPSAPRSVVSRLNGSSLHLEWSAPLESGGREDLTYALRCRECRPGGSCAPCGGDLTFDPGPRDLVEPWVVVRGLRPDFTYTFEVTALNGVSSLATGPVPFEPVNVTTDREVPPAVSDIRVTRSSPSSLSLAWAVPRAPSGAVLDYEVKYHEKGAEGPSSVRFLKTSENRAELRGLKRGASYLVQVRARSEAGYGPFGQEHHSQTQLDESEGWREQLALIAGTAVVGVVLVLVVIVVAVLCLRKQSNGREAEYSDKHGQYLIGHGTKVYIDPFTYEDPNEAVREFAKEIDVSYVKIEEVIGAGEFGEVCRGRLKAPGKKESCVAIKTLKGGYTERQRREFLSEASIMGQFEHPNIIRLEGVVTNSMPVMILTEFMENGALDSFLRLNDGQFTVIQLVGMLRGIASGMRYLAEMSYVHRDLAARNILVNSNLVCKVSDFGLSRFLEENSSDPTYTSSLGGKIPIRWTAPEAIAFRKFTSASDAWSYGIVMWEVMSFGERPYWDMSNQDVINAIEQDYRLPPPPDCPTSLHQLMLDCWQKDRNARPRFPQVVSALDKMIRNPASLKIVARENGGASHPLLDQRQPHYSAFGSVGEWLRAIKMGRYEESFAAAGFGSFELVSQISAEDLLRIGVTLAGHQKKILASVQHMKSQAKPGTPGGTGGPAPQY
CYP2C9 inhib: blockers of cytochrome P450 2C9 activity – biochemical, luminescence, ADME assay, primary screen; P11712; CYP2C9 Supersomes, luciferin-H conversion; inhibition, % at 5 µM; 20% of 96,000 active;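 active means blocking of liver enzyme CYP2C9 beyond about 50% at 5 µM, limit read from the data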
CYP2C19 act: human CYP2C19 activators, primary screen, biochemical, luminescence. recombinant CYP2C19, luciferin-H EGE luminescence; stronger effect = higher value; 0 = fully inhibited enzyme, 1 = untreated enzyme. activation factor at 5 µM. 96,000 tested, under 10 active. AID 1025, 2008;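 active means activation factor of at least 2 at 5 µM in the primary screen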
CYP2C9 activ: human CYP2C9 activators, primary screen, biochemical, luminescence. Cytochrome P450 2C9 (Homo sapiens), P11712. recombinant CYP2C9, luciferin-H conversion; stronger effect = higher value; factor 1 = untreated enzyme, 0 = blocked. activation factor at 5 µM. 1.4% of 96,000 active. AID 1024, 2008;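 active means activation factor of 2 or more for CYP2C9 at a 5 µM dose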
CYP2C19 inh: blockers of cytochrome P450 2C19 activity – biochemical, luminescence, ADME assay, primary screen | 21% of 96,000 active | inhibition, % at 5 µM | CYP2C19 Supersomes, luciferin-H EGE luminescence, 30 min;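 active means CYP2C19 inhibition above a set limit at 5 µM in the primary screen, cut at about 50% in these data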
Of the large screens only hits and unclear results are named; the others gave an inactive call. Rows were chosen to be rich in hits. Some 27% of all compounds tested hit in one or more screens of this group.

CCOC(=O)CC(=O)Nc1cc(Cl)ccc1O	none (no result: EphB4 ephrin blk)
CCOC(=O)c1c(NC(=O)CSc2nnc(-c3ccc(C)cc3)o2)sc(C(C)=O)c1C	none
COc1ccnc(Oc2ccc(C)cc2)c1C#N	none
COc1cccc(C(=O)NCc2ccc(-c3nc4ccccc4s3)cc2)c1	CYP2C9 inhib 81.5
O=C(CCNS(=O)(=O)c1cccs1)NCc1ccccc1	CYP2C19 inh 83.3
COc1ccccc1C1CC(c2ccc(Cl)cc2)Nc2nc(N)nn21 (stereo not drawn)	CYP2C19 inh 50
Cc1cccc(N2CCN(C(=O)C3CCCN(S(=O)(=O)c4cnc[nH]4)C3)CC2C)c1 (stereo not drawn)	none (no result: CYP2C9 inhib, CYP2C19 act, CYP2C9 activ, CYP2C19 inh)
O=C1c2cc(S(=O)(=O)NCCCO)ccc2-c2ccc(S(=O)(=O)NCCCO)cc21	CYP2C9 inhib 58.2
O=C(NCc1nc(-c2ccccc2)no1)c1ccc(Br)o1	CYP2C19 inh 72
Cc1nc(N2CCC(C(N)=O)CC2)c2nnn(Cc3ccccc3)c2n1	none (no result: EphB4 ephrin blk)
CCCC1=C(C(=O)OCC)C(c2cccs2)C(C#N)=C(N)O1 (stereo not drawn)	CYP2C9 inhib 67, CYP2C19 inh 79
CC1(C)Cc2c(C#N)c(N3CCN(C(=O)c4ccccc4Cl)CC3)nc(-c3ccco3)c2CS1	CYP2C9 inhib 70.5
CN(Cc1ccccc1)C(=O)c1cnc2n(c1=O)CCS2	none (no result: CYP2C9 inhib, CYP2C19 act, CYP2C9 activ, CYP2C19 inh)
O=C(CSc1ncn[nH]1)NC1CC2CCC1C2 (stereo not drawn)	CYP2C19 inh 53
O=C1CC(N2CCN(c3ccccc3Cl)CC2)C(=O)N1c1cccc(F)c1 (stereo not drawn)	none
Cc1ccc(-c2nc(NC(=O)c3nn(C)cc3[N+](=O)[O-])sc2C)cc1C	CYP2C9 inhib 54
CSC1=N/C(=C\c2cccc(F)c2)C(=O)S1	none
CCC(c1nnnn1Cc1ccc2c(c1)OCO2)N1CCN(c2ccc(OC)cc2)CC1 (stereo not drawn)	CYP2C9 inhib 83, CYP2C19 inh 73
COc1ccc(CC(=O)OCN2C(=O)c3ccccc3C2=O)cc1	none
O=C(Nc1ccc(NC(=O)c2ccc(S(=O)(=O)c3ccccc3)cc2)cc1)c1ccccc1	none
Nc1ccc(Cc2nc3c(ccc4ccccc43)[nH]2)cc1	CYP2C19 inh 85.9
S=c1[nH]nc(CSCc2ccccc2Cl)n1-c1ccccc1	CYP2C9 inhib 75.6, CYP2C19 inh 72.3
O=C(CSc1ncnc2c1oc1ccccc12)Nc1nc2ccccc2s1	CYP2C9 inhib 77
CCn1c2ccccc2c2cc(NS(=O)(=O)c3ccccc3C)ccc21	CYP2C9 inhib 81.2, CYP2C19 inh 65.8
O=C(Nc1nn(Cc2ccc(Cl)cc2)cc1Br)c1ccc(COc2ccccc2Cl)o1	CYP2C9 inhib 85.9, CYP2C19 inh 81.2
CC1CCc2c(nc3nc[nH]n3c2=O)C1 (stereo not drawn)	none
O=C(Nc1ccc2c(c1)OCCO2)C1CCN(S(=O)(=O)c2cccc3nsnc23)CC1	none
NC1=NC2(CCC(c3ccccc3)CC2)n2c(nc3ccccc32)N1 (stereo not drawn)	none
CCOc1cc(CNCCO)cc(Br)c1OCc1ccc(Cl)cc1	CYP2C19 inh 78
CC(O)/C=C/c1ccc2ccccc2n1 (stereo not drawn)	none (no result: EphB4 ephrin blk)
CCOc1ccc(-c2onc(C(F)(F)F)c2-c2cscn2)c(O)c1	none
CCOP(=O)(c1ccccc1)C1(C#N)CCCC1 (stereo not drawn)	none
COc1cc([N+](=O)[O-])ccc1NC(=O)CN(C)C	none
COc1ccc2nc(NC(=O)Cc3cccs3)sc2c1	none
COCCNC(=O)c1onc(CSc2ccccc2F)c1C(=O)O	none
CCC1CCCCN1C(=O)COC(=O)c1cc2ccccc2cc1O (stereo not drawn)	CYP2C19 inh 53.3 (no result: EphB4 ephrin blk)
Cn1c(SCc2nc3ccccc3[nH]2)nnc1-c1cnccn1	none (no result: EphB4 ephrin blk)
O=C(N/N=C\c1cc(Br)cs1)C1COc2ccccc2O1 (stereo not drawn)	none
Nc1cccc2c1C(=O)N(C(=O)c1ccc(Cl)c(S(=O)(=O)N3CCCCCC3)c1)C2=O	none
CC(C)(Oc1ccc(-c2ccco2)cc1)C(=O)O	none (no result: EphB4 ephrin blk)
CCn1c(CCCNC(=O)c2cccs2)nc2ccccc21	CYP2C19 inh 76.3
Cc1ccc(C(=O)Nc2ccc3nc(C)sc3c2)s1	CYP2C9 inhib 87
Cc1cc2c(c(Sc3ccccc3)n1)C(=O)OC2	CYP2C19 inh 50.2 (no result: EphB4 ephrin blk)
CCN(C(=O)CSc1nnnn1-c1cc(C)ccc1OC)C1CCS(=O)(=O)C1 (stereo not drawn)	none (no result: EphB4 ephrin blk)
Fc1ccc2[nH]c3c(N4CCN(C5CCCCC5)CC4)ncnc3c2c1	CYP2C9 inhib 75.8, CYP2C19 inh 67.1 (no result: EphB4 ephrin blk)
NC(=O)C1(N2CCCCC2)CCN(S(=O)(=O)c2cc(Cl)ccc2Cl)CC1	CYP2C9 activ 2.7, CYP2C19 inh 90
Cc1cc(C)nc(SCCC(=O)Nc2ccccc2)n1	none
CCOC(=O)c1c(NC(=O)Cn2nc(C(F)F)cc2C(F)F)sc(C)c1C	CYP2C9 inhib 65
CCOC(=O)c1c(C)[nH]c(C)c1C(=O)COC(=O)CNC(=O)c1ccc(OCC)cc1	CYP2C19 inh 53
O=C(C1CCCCC1)N1CCCn2c1nc1ccccc12	none
CC1Oc2ccccc2N(CC(=O)NCC2CCCO2)C1=O (stereo not drawn)	none
CC(C)(C)C(=O)Nc1ccc(C(=O)NCc2cccnc2)cc1	none
Cc1sc(NC(=O)c2ccco2)c(C(c2cccnc2)N2CCN(C)CC2)c1C (stereo not drawn)	none
N#Cc1c2n(c3c(=O)n(Cc4ccccc4Cl)cnc13)CCCCC2	CYP2C9 inhib 68, CYP2C19 inh 59
COc1ccc2c(c1OC)C(=O)OC2CC(=O)c1ccc(O)cc1 (stereo not drawn)	CYP2C19 inh 72 (no result: EphB4 ephrin blk)
COc1ccccc1CN(Cc1nc2ccccc2c(=O)[nH]1)C(=O)Nc1ccccc1C	CYP2C9 inhib 73, CYP2C19 inh 89
Cc1ccc(S(=O)(=O)Nc2ccc3nc(N)sc3c2)cc1	CYP2C9 inhib 95, CYP2C19 inh 99
Cc1cc(C)c(C#N)c(SCSCc2ccccc2)n1	CYP2C9 inhib 74, CYP2C19 inh 99
CCC1NC(=S)N(C2CCCCC2)C1=O (stereo not drawn)	none
COc1ccc(OC)c(-c2nc(C(N)=O)c3[nH]c(=O)n(-c4ccc(F)cc4)c3n2)c1	CYP2C9 inhib 53.8
COc1ccc(C(=O)Nc2nc(N3C(=O)c4ccccc4C3=O)n(-c3ccccc3)n2)cc1	none

High-throughput results: PubChem BioAssay, several laboratories
